Bioassay records deposited in PubChem BioAssay by National Center for Advancing Translational Sciences (NCATS).
A selection: hits, their analogues and other compounds. The true share with any hit is near 12%.
AmpC inh no detg: blocks E. coli AmpC beta-lactamase in detergent-free assay | P00811 | AmpC nitrocefin hydrolysis, absorbance 480 nm, 0.0001% Triton | Potency, µM (series often up to 57.1 µM), for the others: at the highest dose activity change, negative = inhibition, actives largely listed as inhibitors | actives 0.52% (n = 330,000) | AID 485341;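 also: plate controls were no compound for no effect and no enzyme for full effect; nearly all actives have a fitted effect of over 20% in size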
Target sequence (P00811 whole entry, looked up): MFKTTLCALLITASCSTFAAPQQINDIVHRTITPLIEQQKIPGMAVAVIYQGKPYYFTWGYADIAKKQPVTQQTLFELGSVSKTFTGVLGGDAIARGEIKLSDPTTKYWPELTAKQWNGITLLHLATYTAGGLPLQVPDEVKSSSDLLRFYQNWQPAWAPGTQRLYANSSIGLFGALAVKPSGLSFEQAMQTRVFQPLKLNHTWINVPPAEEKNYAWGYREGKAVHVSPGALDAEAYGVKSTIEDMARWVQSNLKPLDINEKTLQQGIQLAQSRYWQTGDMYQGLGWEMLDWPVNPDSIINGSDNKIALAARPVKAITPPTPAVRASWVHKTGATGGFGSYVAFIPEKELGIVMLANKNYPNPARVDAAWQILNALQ
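AmpC (5.3 nM in the dispensed reagent) in 20 mM phosphate pH 7.0 with 0.01% (detergent screen) or 0.0001% Triton X-100 was preincubated with compounds for 15 min at room temperature. Nitrocefin was then added from an 800 uM solution, and hydrolysis was followed at 480 nm.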
Pf growth 48h: P. falciparum growth inhibition at 48 hours (one generation); actives 5.9% (n = 310,000); P. falciparum luciferase growth in erythrocytes, 48 h; AID 504832; Potency, µM (highest dose often 28.7 µM), for inactives: top-dose activity change, negative = inhibition, hits mostly inhibitors; also: % is scaled to controls: 0 for no effect and ±100 for the full control effect
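First compound was added to culture medium, then infected red cells at 0.1% parasitemia and 2% hematocrit (final). After incubation at 37 C under 5% CO2, luciferase detection reagent was dispensed and light output recorded.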
SARS PLpro yeast: blocks SARS-CoV papain-like protease in a yeast assay; Potency, µM (titrated, usually from 32.9 µM), inactives show at the highest dose activity, positive = growth rescue, most hits filed as activators; S. cerevisiae expressing SARS-CoV PLpro, growth rescue; actives 0.19% (n = 330,000); calls by dose curve; also: 0% is about no effect; nearly all actives have a fitted effect of over 55% in size
AmpC detergent: inhibitors of E. coli AmpC beta-lactamase with detergent; P00811; AID 485294; actives 0.041% (n = 370,000); AmpC hydrolysis of nitrocefin, absorbance 480 nm, 0.01% Triton; Potency, µM (series often up to 114 µM), inactives show at the highest dose activity change, negative = inhibition, hits mostly inhibitors;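 also: 0% = no-compound wells and -100% = no-enzyme wells; nearly all actives have a fitted effect of over 25% in size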
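AmpC (5.3 nM in the dispensed reagent) in 20 mM phosphate pH 7.0 with 0.01% (detergent screen) or 0.0001% Triton X-100 was preincubated with compounds for 15 min at room temperature. Nitrocefin was then added from an 800 uM solution, and hydrolysis was followed at 480 nm.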
Pf growth 96h: P. falciparum growth inhibition at 96 hour, primary screen for plastid delayed-death inhibitors. Potency, µM (highest dose often 28.7 µM), for the others: at the highest dose activity change, negative = inhibition, actives largely listed as inhibitors. P. falciparum luciferase reporter growth, 96 h. actives 6.9% (n = 320,000); also: % is scaled to controls: 0 for no effect and ±100 for the full control effect
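Two-generation exposure (96 h) targets delayed-death phenotype. Reporter parasites carrying integrated firefly luciferase, in red cells at 2% hematocrit and 0.05% parasitemia final, kept at 37 C, 5% CO2; luminescence loss indicates inhibition.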
Sm TGR inh: S. mansoni TGR enzyme inhibition | Q962Y6 | purified TGR, DTNB reduction, TNB absorbance 405 nm | Potency, µM (top dose mostly 114 µM), for inactives: at the top dose activity change, negative = inhibition, hits mostly inhibitors | actives 3% (n = 360,000) | AID 485364; also: % is scaled to controls: 0 for no effect and ±100 for the full control effect; nearly all actives have a fitted effect of over 60% in size
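First, TGR (20 nM dispensed) and NADPH were mixed with compound. Second, a 15 min room-temperature incubation followed. Third, further NADPH and then DTNB were added to start the reaction. Finally, TNB absorbance was monitored kinetically.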
An asterisk follows results filed as active; ? = inconclusive; · = not tested or not shown; [ ] = dose if it differs, or a comment. Unless noted, calls follow the shape of the dose curve; as a rule, active = well fitted curve in the direction sought with a large enough effect; inconclusive = small, poorly fitted or top-dose-only effect, or another doubt; inactive = no such curve, though single readings can be large; an effect the other way counts as inactive or inconclusive. Potency is read from the fitted curve at half-maximal effect.

SMILES | AmpC inh no detg | Pf growth 48h | SARS PLpro yeast | AmpC detergent | Pf growth 96h | Sm TGR inh
CCC(C(=O)NC1CC1)n1nc(C)c2c(C)n(-c3ccc(C)cc3)nc2c1=O (centres undefined) | 3.1% | -1.4% | -0.7% | 2.4% | ? | 0.2%
CCS(=O)(=O)c1ncc(Cl)c(C(=O)N2CCN(c3ccc(OC)cc3)CC2)n1 | · | · | · | 0.1% | · | 35.5µM*
Cc1ccc(SC(C)C(=O)Nc2ccccc2-c2ccccc2)cc1 (centres undefined) | -11.8% | -18.2% | -41.5% | ? | 13.1µM* | 9.0%
CCOC(=O)N1CCN(C(=O)CN(C)S(=O)(=O)c2ccc(F)cc2)CC1 | -6.3% | 34.2% | 0.0% | 4.3% | 9.0% | -12.0%
O=C(NCc1ccccn1)Nc1ccc(Br)cc1 | -45.9% | 12.6% | 24.4% | -4.3% | 1.65µM* | 10.7%
COc1ccc(C(=O)NC2CCC(O)CC2)cc1S(=O)(=O)NCc1ccc(Cl)cc1 (centres undefined) | -28.9% | 13.1µM* | -0.8% | ? | ? | -10.9%
Cc1ccccc1N1C(=O)CC(N2CCC(C(N)=O)CC2)C1=O (centres undefined) | -14.3% | -13.9% | -9.5% | ? | · | 22.4µM*
CC1CC(NC(=O)Cc2ccc(Br)cc2)CC(C)(C)C1 (centres undefined) | -17.6% | 11.7µM* | -3.5% | 1.0% | ? | 28.8%
O=c1cc(O)nc(SCc2ccccc2)n1-c1ccc(F)cc1 | -26.2% | 2.94µM* | 5.0% | 3.9% | ? | -19.1%
Cc1ccccc1C(=O)NC(=S)NCCC1=CCCCC1 | -34.7% | ? | 0.5% | 6.8% | -0.3% | 5.01µM*
CC(Sc1ccc(Cl)cc1)C(=O)Nc1ccccc1-c1ccccc1 (centres undefined) | -15.4% | 2.33µM* | -23.5% | ? | -2.1% | -5.5%
N#CCC(=O)N/N=C/c1ccc(Sc2nc3ccccc3s2)o1 | ? | 2.8% | -8.9% | -3.6% | 77.6% | -5.9%
CCCCCCN1CCN(c2ccccc2Cl)CC1 | -19.1% | -14.9% | 0.4% | -6.3% | ? | 0.3%
COc1ccc(S(=O)(=O)Nc2ccccc2C(=O)NCc2cccnc2)cc1 | -6.5% | 17.8% | -0.1% | -4.0% | -23.6% | -1.7%
CCOCCCNC(=O)c1ccc(NC(=O)N2CCCCc3ccccc32)cc1 | · | · | · | 10.0% | · | 0.1%
O=C(Cn1ncn2c(cc3ccccc32)c1=O)NCc1ccco1 | 16.3% | -2.7% | -1.1% | -4.1% | ? | 31.6µM*
Cn1c(O)c(N=Nc2ccccc2)c2ccccc21 | 16.7% | -28.6%[0.00184 µM] | 0.3% | -8.6% | 42.3% | 44.7µM*
CSCCC(NC(=O)c1cccc([N+](=O)[O-])c1)C(=O)O (centres undefined) | -20.6% | 27.3% | 12.4% | -2.1% | -1.8% | -23.3%
COc1cc(CN2CCCC(N3CCN(c4ccc(F)cc4)CC3)C2)ccc1F (centres undefined) | 81.3% | 2.08µM* | 9.4% | 3.6% | 0.657µM* | 11.4%
COc1ccc(NC2CCCN(C(=O)Cn3ccc(C)n3)C2)cc1OC (centres undefined) | 1.7% | -14.8% | -2.1% | 4.0% | 5.22µM* | -31.1%
COc1ccc(Cl)cc1NC(=O)CN(C)C(=O)c1cccc(-n2cnnn2)c1 | -17.6% | -21.1% | -1.6% | 5.4% | -6.5% | -0.8%
O=C(NC(=S)Nc1ccc(N2CCOCC2)c(Cl)c1)c1cccs1 | -36.8% | ? | -0.6% | -5.5% | 2.33µM* | ·
Cc1ccc(-c2nc3nc(C)cc(N4CCN(c5cc(Cl)ccc5C)CC4)n3n2)cc1 | · | · | · | -0.5% | · | -33.5%
Cc1ccc2sc(N(Cc3cccnc3)C(=O)CCOc3ccccc3)nc2c1C | · | · | · | 6.6% | · | 35.5µM*
COc1ccc(CCNC(=O)COc2ccc(S(=O)(=O)NC3CCCCC3)cc2Cl)cc1 | 35.2% | 13.1µM* | -6.0% | -10.2% | ? | 14.5%
SMILES | AmpC inh no detg | Pf growth 48h | SARS PLpro yeast | AmpC detergent | Pf growth 96h | Sm TGR inh
CCOc1cc(C(=O)NCc2nc(-c3cccc(C)c3)no2)cc(OCC)c1OCC | · | · | · | 20.7% | · | 1.0%
O=C(N[C@@H](Cc1ccccc1)C(=O)NC1CC1)c1ccc(Cl)cc1 | -2.0% | ? | -12.4% | -2.7% | -5.7% | 0.6%
CCOC(=O)c1cccc(NC(=O)CSc2nnc(-c3ccoc3C)n2CCOC)c1 | 32.5% | -0.3% | 5.1% | -3.0% | 1.17µM* | -28.9%
CCN(C(=O)CSc1nnc(-c2ccncc2)n1Cc1ccccc1)C1CCS(=O)(=O)C1 (centres undefined) | -1.4% | 128.3% | -1.8% | -1.9% | -9.9% | 6.5%
CN(Cc1ccccc1)C(=O)c1ccc2c(c1)N(Cc1ccccc1F)C(=O)c1ccccc1S2(=O)=O | · | · | · | -7.7% | · | -8.7%
COc1ccccc1S(=O)(=O)Cc1ccc(C(=O)NCc2cccs2)o1 | -14.8% | 0.828µM* | -9.2% | 4.7% | · | ?
c1ccc(Nc2cccc(Nc3ccccc3)c2)cc1 | -19.8% | 10.2% | -52.1% | 3.2% | ? | 35.5µM*
CC1=C(C(=O)Nc2ccccc2)C(c2ccco2)C(C#N)=C(SCC(=O)Nc2cccc(C)c2C)N1 (centres undefined) | -22.7% | 2.62µM* | 4.4% | 3.1% | ? | -12.1%
COc1ccc(NCc2ccccc2-c2nnc(-c3ccccc3)o2)cc1Cl | · | · | · | -0.9% | · | -0.2%
Cc1ccc(N(C(=O)Cn2nnc3ccccc32)C(C(=O)NCc2ccco2)c2cccnc2)cc1 (centres undefined) | 40.7% | 10.4µM* | -3.0% | -5.7% | ? | -34.8%
C=CCNC(=O)c1cc2c(=O)n3cc(C)ccc3nc2nc1NCC1CCCO1 (centres undefined) | -16.9% | 8.4% | 22.4% | 0.5% | 4.15µM* | -3.8%
COc1ccc2c(c1OC)C(=O)OC2Nc1nc(-c2cc3cc(Br)ccc3oc2=O)cs1 (centres undefined) | 31.6µM* | 69.6% | -3.8% | -10.6% | 39.8% | -25.8%
COc1ccccc1NC(=O)NNC(=O)COc1ccc2ccccc2c1 | ? | 7.2% | 0.1% | -0.1% | -7.8% | 2.3%
O=C(NCCCO)c1cc2c([nH]c3ccccc32)c(-c2ccccc2)n1 | -2.4% | ? | -0.5% | -1.6% | 5.86µM* | -12.0%
